For part of these data: Potency and affinity values are given separately. Active and inactive are the calls of the source.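 Rule for the calls, unless noted: active = fitted half-maximal concentration within the tested dose range, moderate curve steepness, a statistically real signal drop, and little compound fluorescence or tag-binding interference; inactive = the rest.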

The values that follow come from PubChem BioAssay.

Assay [1] deals with Cell division control protein 42 homolog (Homo sapiens) (UniProt P60953). Kind of assay: activated mutant Cdc42 GTP-binding inhibitors, dose response, biochemical, multiplex bead flow cytometry, Bodipy-FL-GTP (AID 1333). (A flow cytometer gives signals particle by particle.)
Assay [2] shares this target. Kind of assay: wildtype Cdc42 GTP-binding inhibitors, dose response, biochemical, multiplex bead flow cytometry, Bodipy-FL-GTP (AID 1334;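 active = fitted half-maximal concentration within the tested range, moderate curve steepness, significant signal drop, and little compound fluorescence or bead-linkage interference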). Conditions: bead-based flow cytometry, Bodipy-FL-GTP binding to GST-Cdc42; at 100 µM (top of the series) unless noted.
The target in assay [3] is GTPase HRas (Homo sapiens) (UniProt P01112). Kind of assay: inhibitors of GTP binding to wildtype Ras, dose response, biochemical, multiplex bead flow cytometry (AID 1335;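 active = fitted half-maximal concentration within 10 nM to 100 µM, steepness 0.5 to 2, significant signal drop, low assay interference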). The conditions noted are these: bead-based flow cytometry, Bodipy-GTP binding to GST-Ras; at 100 µM (top of the series) unless noted.
The test system of assay [4] is Ras-related protein Rab-7a (dog), GTP binding. Nature of the assay: Rab7 GTP binding inhibitors, potency, dose response, biochemical, wildtype, multiplex bead flow cytometry (AID 1336; call rule not given here).
For assay [5], the target named is Ras-related C3 botulinum toxin substrate 1 (Homo sapiens) (UniProt P63000). Kind of assay: wildtype Rac1 GTP binding inhibitors, dose response, biochemical, multiplex bead flow cytometry (AID 1340;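 active = dose curve with midpoint inside tested range, moderate steepness, plateau gap beyond fit error, low compound glow and bead-link interference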). Conditions: GST-Rac1 beads, Bodipy-FL-GTP binding; at 100 µM (top of the series) unless noted.
In assay [6] the target is GTPase HRas (Homo sapiens) (UniProt P01112). Kind of assay: activated Ras mutant GTP binding inhibitors, dose response, biochemical, multiplex bead flow cytometry (AID 1341;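 active = dose-response curve with midpoint inside the tested range, moderate steepness, significant amplitude and little compound fluorescence or bead-attachment interference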;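 note: GST-tagged constitutively activated Ras mutant immobilized on beads and multiplexed with other GTPases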).

Sequence of Cell division control protein 42 homolog (Homo sapiens) (P60953 whole entry, looked up): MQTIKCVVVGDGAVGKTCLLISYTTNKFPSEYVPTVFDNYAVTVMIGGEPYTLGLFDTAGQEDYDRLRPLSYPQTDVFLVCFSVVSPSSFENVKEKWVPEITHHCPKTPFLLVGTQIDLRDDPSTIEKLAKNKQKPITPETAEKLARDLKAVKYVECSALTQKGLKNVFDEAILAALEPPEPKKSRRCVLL
Sequence of GTPase HRas (Homo sapiens) (P01112 whole entry, looked up): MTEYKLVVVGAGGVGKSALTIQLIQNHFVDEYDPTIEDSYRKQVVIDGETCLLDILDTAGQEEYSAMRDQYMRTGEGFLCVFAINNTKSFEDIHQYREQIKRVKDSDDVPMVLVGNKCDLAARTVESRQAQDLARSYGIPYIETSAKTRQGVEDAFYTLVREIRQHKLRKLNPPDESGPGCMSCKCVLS

As for `Cc1nn(CCc2nn[nH]n2)c2nc(-c3ccc(C4CCCCC4)cc3)cc(C(F)(F)F)c12`, the compound was called inactive in assay [1], in assay [4] and in assay [6]. In addition, in assay [2], the fluorescence, percent of control (lower = inhibition) was 22.1%. The compound also showed a GTP binding, percent of control in assay [3] of 79.4%. Further, the GTP binding signal, raw median fluorescence (lower = inhibition) (MCF (arbitrary fluorescence units)) in assay [5] came to 249.
On to `CCOC(=O)C1=NN(c2ccc(C)cc2)CC1C(=O)OC` (centres undefined), for which the call in assay [1], in assay [4] and in assay [6] was inactive. This compound also showed a fluorescence, percent of control (lower = inhibition) in assay [2] of 41.5%. The GTP binding, percent of control in assay [3] came out at 86.3%. In assay [5], this compound showed a GTP binding signal, raw median fluorescence (lower = inhibition) (MCF (arbitrary fluorescence units)) of 244.
`CC(=O)Nc1ccc(/C=N/NC(=O)CCN2CCN(c3ccccc3)CC2)cc1`: the call in assay [1], in assay [4] and in assay [6] was inactive. For the same compound, the fluorescence, percent of control (lower = inhibition) in assay [2] came to 33.8%. The compound further displayed a GTP binding, percent of control in assay [3] of 74.7%. In assay [5], this compound came in with a GTP binding signal, raw median fluorescence (lower = inhibition) (MCF (arbitrary fluorescence units)) of 140.
As to `O=C(Cc1ccc(Nc2nc(=S)[nH]c3ccccc23)cc1)NC1CCCCC1`, the outcome in assay [1], in assay [4] and in assay [6] was inactive. The compound also returned a fluorescence, percent of control (lower = inhibition) in assay [2] of 25.9%. The compound also registered a GTP binding, percent of control in assay [3] of 61.6%. In assay [5], this compound yielded a GTP binding signal, raw median fluorescence (lower = inhibition) (MCF (arbitrary fluorescence units)) of 153.
For `CCC(=O)c1ccc(OCC(=O)O)c(OC)c1`, the compound was called inactive in assay [1], in assay [4] and in assay [6]. Moreover, the fluorescence, percent of control (lower = inhibition) in assay [2] is 46.1%. The compound further returned a GTP binding, percent of control in assay [3] of 121%. The compound also had a GTP binding signal, raw median fluorescence (lower = inhibition) (MCF (arbitrary fluorescence units)) in assay [5] of 64.7.
With `Cc1ccc(/C=N/NC(=O)C2CCN(Cc3ccc(F)cc3Cl)CC2)o1`, the call in assay [1], in assay [4] and in assay [6] was inactive. The fluorescence, percent of control (lower = inhibition) in assay [2] was determined as 39%. Further, the GTP binding, percent of control in assay [3] was determined as 82.7%. In addition, the GTP binding signal, raw median fluorescence (lower = inhibition) (MCF (arbitrary fluorescence units)) in assay [5] turned out to be 241.
`Oc1ccc(C2=Nn3c(nnc3-c3ccco3)SC2)cc1O`: the compound was called inactive in assay [1], in assay [4] and in assay [6]. Moreover, the fluorescence, percent of control (lower = inhibition) in assay [2] was 25.1%. Also, the GTP binding, percent of control in assay [3] was determined as 35.2%. The compound also displayed a GTP binding signal, raw median fluorescence (lower = inhibition) (MCF (arbitrary fluorescence units)) in assay [5] of 0.
For the compound `CCOC(=O)/C=C1\SCC(=O)N1CCOc1cccc(Br)c1`, the call in assay [1], in assay [4] and in assay [6] was inactive. In addition, the fluorescence, percent of control (lower = inhibition) in assay [2] is 94.9%. Further, in assay [3], the GTP binding, percent of control is 164%. The compound also showed a GTP binding signal, raw median fluorescence (lower = inhibition) (MCF (arbitrary fluorescence units)) in assay [5] of 185.
Turning to `COC(=O)COc1ccc(/C=N/NC(=O)c2ccc(N(Cc3ccccc3)S(C)(=O)=O)cc2)cc1`, the result in assay [1], in assay [4] and in assay [6] was inactive. The compound further yielded a fluorescence, percent of control (lower = inhibition) in assay [2] of 39.7%. This compound came in with a GTP binding, percent of control in assay [3] of 55.5%. The GTP binding signal, raw median fluorescence (lower = inhibition) (MCF (arbitrary fluorescence units)) in assay [5] came out at 124.
For the compound `O=C1c2ccccc2C(=O)N1CCCCN(C(=O)c1cc2ccccc2oc1=O)c1ccc(Cl)cc1`, the compound was classed as inactive in assay [1], in assay [4] and in assay [6]. In assay [2], this compound had a fluorescence, percent of control (lower = inhibition) of 51.3%. In assay [3], this compound returned a GTP binding, percent of control of 60.9%. The same compound displayed a GTP binding signal, raw median fluorescence (lower = inhibition) (MCF (arbitrary fluorescence units)) in assay [5] of 210.
For the compound `Cc1c(Cl)c([N+](=O)[O-])nn1Cc1ccc(C(=O)N/N=C\c2ccccn2)o1`, the compound was classed as inactive in assay [1], in assay [4] and in assay [6]. In assay [2], this compound gave a fluorescence, percent of control (lower = inhibition) of 38.5%. The compound also gave a GTP binding, percent of control in assay [3] of 53%. In addition, the GTP binding signal, raw median fluorescence (lower = inhibition) (MCF (arbitrary fluorescence units)) in assay [5] came to 95.4.
On to `O=C(O)c1ccc(CNCc2ccccc2Cl)s1`, for which the compound was classed as inactive in assay [1], in assay [4] and in assay [6]. This compound gave a fluorescence, percent of control (lower = inhibition) in assay [2] of 62%. The GTP binding, percent of control in assay [3] came out at 86.6%. This compound also showed a GTP binding signal, raw median fluorescence (lower = inhibition) (MCF (arbitrary fluorescence units)) in assay [5] of 32.2.
For the compound `O=C(O)c1ccc(N2C(=O)/C(=C/c3ccc(-c4ccc([N+](=O)[O-])cc4)o3)C=C2c2ccccc2)cc1`, the compound was called inactive in assay [1], in assay [4] and in assay [6]. In assay [2], this compound registered a fluorescence, percent of control (lower = inhibition) of 33.9%. In assay [3], this compound came in with a GTP binding, percent of control of 77.4%. Moreover, the GTP binding signal, raw median fluorescence (lower = inhibition) (MCF (arbitrary fluorescence units)) in assay [5] stood at 179.
As for `O=C(COC(=O)/C=C/c1ccc(Cl)cc1)Nc1ccc2c(c1)OCCO2`, the call in assay [1], in assay [4] and in assay [6] was inactive. In assay [2], this compound showed a fluorescence, percent of control (lower = inhibition) of 40.2%. The GTP binding, percent of control in assay [3] amounted to 59.5%. Further, in assay [5], the GTP binding signal, raw median fluorescence (lower = inhibition) (MCF (arbitrary fluorescence units)) came to 162.
